Test results taken from PubChem BioAssay (NCI).
The panel holds about 83,000 compounds, 20% with a hit somewhere; the sample as a whole holds those more often.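 Interpretation: 100, growth as untreated; towards 0, rising growth inhibition; 0, no net growth; 0 to -100, cell death. Compounds scoring below 10 were considered active.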 A number with no mark means an inactive call. The source made the active and inactive calls.

Key:
Assay in all cases: NCI-60 one-dose screen, 48 h (100 = growth as untreated, 0 = no growth, -100 = all killed)
Conditions in all cases: 10 µM unless noted
[1] = test system: NCI-H23 lung
[2] = test system: NCI-H226 lung
[3] = test system: NCI-H322M lung
[4] = test system: HOP-62 NSCLC
[5] = test system: NCI-H460 lung
[6] = test system: HOP-92 NSCLC
[7] = test system: NCI-H522 lung
[8] = test system: A549/ATCC NSCLC
[9] = test system: 786-0 renal
[10] = test system: COLO 205 colon

| SMILES | growth [1] | growth [2] | growth [3] | growth [4] | growth [5] | growth [6] | growth [7] | growth [8] | growth [9] | growth [10] |
| --- | --- | --- | --- | --- | --- | --- | --- | --- | --- | --- |
| N#Cc1c(-c2ccccc2)nc(SCc2nnc(-c3ccc(Cl)cc3)o2)[nH]c1=O | 105% | 97.2% | 104% | 63.7% | 105% | 78.8% | 71.2% | 78.2% | 89.2% | 89.3% |
| N#Cc1c(-c2ccccc2)nc(SCC(O)CN2CCOCC2)nc1N1CCOCC1 (stereo not given) | 81.7% | 80% | 52.3% | 48% | 34% | 30.7% | 63.3% | 80.3% | 38.1% | 81.1% |
| Cc1ccc(NC(=O)Cn2c(Br)nc3c2c(=O)n(C)c(=O)n3C)cc1 | 22.7% | -13.2% (active) | 30.6% | 6.37% (active) | 14.6% | -2.3% (active) | 62.6% | 27.1% | -67.1% (active) | 19.5% |
| COc1cc(C(=O)n2nc(N3CCOCC3)c3cc(-n4cccc4)ccc32)cc(OC)c1OC | 76.5% | 69.3% | 88.3% | 92.4% | 75.7% | 14.4% | 74.4% | 72.6% | 17.4% | 56.6% |
| NC(N)=NS(=O)(=O)c1ccc(NC2=C(I)C(=O)c3ncccc3C2=O)cc1 | 89.9% | 86.7% | 109% | 111% | 103% | 115% | 81% | 106% | 110% | 112% |
| Cc1ccccc1Nc1cc(O)c2c(=O)cc(-c3ccccc3)oc2c1 | 45.5% | 57.8% | 70.5% | 49.4% | 8.06% (active) | 86.7% | 36% | 35.2% | 43.5% | 61.8% |
| COc1cccc(C(=O)NNc2nc(Cl)nc(Cl)n2)c1 | 99.1% | 105% | 98.5% | 104% | 107% | 98.3% | 100% | 105% | 101% | 107% |
| COc1ccc(/C=C/C(=O)c2cc3c(N)c(C(=O)Nc4cccc(Cl)c4C)sc3nc2C)cc1 | 19.8% | 34.8% | 33.1% | 20.7% | 0.238% (active) | 39.2% | -8.5% (active) | 17.6% | 4.44% (active) | -28.9% (active) |
| O=C1c2ccccc2C(=O)c2c1c(C(=O)NCc1ccccc1)c1ccccn21 | 101% | 100% | 99.4% | 94.4% | 107% | 91.7% | 73.4% | 76.8% | 94.5% | 108% |
| CC(=O)ON1CCCC(P(=O)(OCCSC(=O)C(C)(C)C)OCCSC(=O)C(C)(C)C)C1=O (stereo not given) | 45.9% | 33.6% | 46.1% | 32% | 16.1% | 29.4% | 28.9% | 33.5% | 19.1% | 27.5% |
| COc1ccc(C(=O)c2cc3c(N)c(C(=O)Nc4ccccc4)sc3nc2C)cc1 | 36.1% | 65.3% | 63% | 44.8% | 6.22% (active) | 82.2% | 9.62% (active) | 31.1% | 46.4% | 7.64% (active) |
| COc1cc(OC)c2sc(-c3ccc(-n4cncc4-c4cc(OC)c(OC)c(OC)c4)cc3)nc2c1 | 54.5% | 52.7% | 86.8% | 79.6% | 46.2% | 14.8% | 43.2% | 50.9% | 67.2% | 44.5% |
| c1ccc(CCNc2c3ccccc3nc3ccccc23)cc1 | 38.6% | 56.3% | 46.6% | 55.1% | 15.3% | -1.55% (active) | 39.8% | 32.7% | 38.1% | 21.2% |
| O=C(CI)NC(=O)NC(=O)NCc1ccccc1 | 32.6% | -43.6% (active) | 86.4% | 85.9% | 102% | -17.4% (active) | -82% (active) | 92.9% | 23.9% | -41.4% (active) |
| Cc1cn(-c2cc(NC(=O)c3cncc(C#Cc4c(N)ncc5ccc(F)cc45)c3)cc(C(F)(F)F)c2)cn1 | 25% | 36.2% | 65.7% | 67.3% | 49.2% | -8.98% (active) | 58.1% | 61.3% | 77.1% | 11.6% |
| CC(C)(C)n1cc(-c2ccnc(NCCCNS(=O)(=O)c3cccc4ccccc34)c2)c(-c2cccc(F)c2)n1 | 68.3% | 85.6% | 92.9% | 92.2% | 73.3% | 46.8% | 80.5% | 73.4% | 71.2% | 68.8% |
| CN1CCN(CCOc2ccc(-c3cnc4c(-c5cccc(F)c5F)cnn4c3)cc2)CC1 | 35.9% | 97.9% | 96% | 106% | -55.9% (active) | 100% | 88.6% | -7.4% (active) | -61.4% (active) | 87.6% |
| COc1ccc(/C=C(/c2ccccc2)[N+](=O)[O-])c(OC)c1 | 21.1% | 59.9% | 46.1% | 4.17% (active) | 2.72% (active) | -25.4% (active) | -13.2% (active) | 7.88% (active) | -66.1% (active) | -26.9% (active) |
| CC1=C(C(=O)Nc2ccccc2)C(c2ccc3c(c2)OCO3)NC(=S)N1 (stereo not given) | 97.9% | 96.7% | 107% | 121% | 113% | 112% | 87.9% | 108% | 101% | 117% |
| O=C(/C=C/c1ccc(Oc2ccc(Br)cc2)cc1)c1ccc(Br)cc1 | 95.3% | 103% | 95.3% | 99.9% | 105% | 91.6% | 91.1% | 94.4% | 101% | 113% |
| COc1cccc(Nc2ncnc3cc(NC(=O)CCl)ccc23)c1 | -50.9% (active) | -48.3% (active) | 37.5% | -89.8% (active) | -72.7% (active) | -74.8% (active) | -77.4% (active) | -27.7% (active) | -89.7% (active) | -90% (active) |
| CCN1C(=O)N(CC)C2C1NC(=S)N2/N=C/c1ccc(OC)cc1 (stereo not given) | 74.9% | 78.8% | 79.4% | 59.5% | 26.1% | 70.5% | 16.8% | 41.7% | 62.1% | 41.7% |
| CC1(C)CC[C@]2(CO)CC[C@]3(C)[C@H](CC[C@@H]4[C@@]5(C)CCCNC(C)(C)[C@@H]5CC[C@]43C)[C@H]2[C@H]1O | 88.1% | 103% | 93.8% | 98% | 11.7% | 83.8% | 92.1% | 73% | 96.7% | 0.611% (active) |
| CCN(CC)Cc1cc(Nc2ccnc3cc(Cl)ccc23)ccc1O | 99.2% | 105% | 89.7% | 89.4% | 96.8% | 88.5% | 91.2% | 107% | 96.8% | 81.5% |
| CN(C)c1ccc(/C=C(\C#N)c2cc3ccccc3[nH]2)cc1 | 28.4% | 70.8% | 38.4% | 28.7% | 13.3% | 26.4% | -9.55% (active) | 41.4% | 32.9% | 4% (active) |
| Cc1ccc(S(=O)(=O)N2CCC(=O)c3ccccc32)cc1 | 85% | 93.9% | 89.3% | 80.8% | 86.5% | 80.8% | 84% | 102% | 93.7% | 76.4% |
| Cc1ccc(C)c2c(C)c(C(=O)Nc3cccc(-n4cccn4)c3)oc12 | 73.1% [50 µM] | 62.1% [50 µM] | 86.5% [50 µM] | 99.4% [50 µM] | 56.4% [50 µM] | 90.8% [50 µM] | 32% [50 µM] | 58.4% [50 µM] | 82.2% [50 µM] | 62.8% [50 µM] |
